D1 agonist – agonists of human D1 dopamine receptor; P21728; activation, % at 2 µM; HEK293 T-REx D1 cells, calcium flux, agonist mode; AID 504660; 1% of 360,000 active; in the data active means activation above about 30%
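Inducible HEK293 T-REx D1 cells, force-coupled to calcium signalling, were plated at 4000 cells/well with tetracycline and held overnight at 30 C. After no-wash calcium dye loading, compound-evoked calcium rise over 180 s flagged agonists.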
D1 antag – antagonists of human D1 dopamine receptor; P21728; HEK293 TREx D1 cells, calcium flux, dopamine EC80; active compounds read low; activity change, negative = inhibition, % at 10 µM; 3.2% of 360,000 active; in the data active means activity change below about -30%
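Allosteric or orthosteric antagonism assessed as attenuation of the calcium response to EC80 dopamine, added 180 s after compound, in induced HEK293 Trex D1 cells loaded with no-wash calcium dye.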
TRHR agonist-1 – activates the human TRH receptor. activation, % at 2 µM. 0.18% of 360,000 active. P34981. AID 493084. TRHR cells, calcium flux fluo-8, FDSS agonist mode; in the data active means activation above about 30%
Target sequence (P34981 whole entry, looked up): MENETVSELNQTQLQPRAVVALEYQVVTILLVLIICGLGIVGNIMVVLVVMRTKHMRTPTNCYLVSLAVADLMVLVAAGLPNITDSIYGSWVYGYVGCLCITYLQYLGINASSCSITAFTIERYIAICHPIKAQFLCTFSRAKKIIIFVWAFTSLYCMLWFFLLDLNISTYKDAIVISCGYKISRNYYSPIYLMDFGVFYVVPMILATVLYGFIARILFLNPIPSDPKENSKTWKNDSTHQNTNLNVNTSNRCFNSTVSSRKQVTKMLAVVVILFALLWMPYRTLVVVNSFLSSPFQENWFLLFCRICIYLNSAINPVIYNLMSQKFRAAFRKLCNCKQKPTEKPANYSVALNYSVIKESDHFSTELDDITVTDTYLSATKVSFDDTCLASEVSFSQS
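Steps: seed TRHR cells overnight; add fluo-8 no-wash Ca dye, RT 30 min–1.5 h; record 10 s baseline; pin-transfer compounds; monitor fluorescence 1 cycle/s for the agonist window. Calcium increases flag candidate agonists.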
USP1 inh – blocks the human USP1/UAF1 deubiquitinase complex; 0.23% of 390,000 active; O94782; Potency, µM (highest dose often 57.1 µM), actives largely listed as inhibitors; recombinant USP1/UAF1, Ub-Rhodamine cleavage fluorescence; further: nearly all actives have a fitted effect of over 60% in size
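1 nM enzyme complex + cpd, 15 min RT; start with Ub-Rho 150nM final; kinetic fluorescence ex 480/em 540, 6 reads q60 s. Buffer 50mM HEPES pH 7.8, 0.5mM EDTA, 0.1 mg/ml BSA, 1mM TCEP, 0.01% Tween-20.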
D1 PAM – potentiators of human D1 dopamine receptor; HEK293 TREx D1 cells, calcium flux, dopamine EC20 potentiation; 0.036% of 360,000 active; potentiation, % at 10 µM; P21728; in the data active means potentiation above about 30%
TRHR enhancer-1 – TRH receptor (human) allosteric enhancement; TRHR cells, fluo-8 calcium fluorescence, EC20 TRH enhancement; enhancement, % at 2 µM; 0.66% of 360,000 active; AID 493056; in the data active means enhancement above about 30%
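Enhancer read-out: after compound pinning and an initial kinetic agonist-mode read, an EC20 of TRH (10 nM final) was injected and fluo-8 calcium signal (Ex 480/Em 530) followed at 1 s/cycle for 100 cycles in TRHR-expressing cells.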
TRHR enhancer-2 – human TRH receptor allosteric enhancement confirmation; shares compounds with TRHR enhancer-1; TRH receptor cell assay, enhancer confirmation qHTS; activity change, negative = inhibition, % at 46.1 µM; 970 tested, under 10 active;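 further: compound effect scored on response to added TRH at EC20 of 10 nM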
TRHR agonist-2 – confirmation of human TRH receptor agonists. shares compounds with TRHR enhancer-1. TRHR-expressing cells, agonist activation read-out. Potency, µM (top dose mostly 46.1 µM), usual class: activators. 8% of 970 active. AID 493078; further: nearly all actives have a fitted effect of over 75% in size
Large screens that a line does not name were inactive (follow-up assays come after a bar, where shown). Sampled rows, rich in hits. Any-hit rate of the full collection: about 4.4%. Unless noted, the call rests on the fitted dose curve; in most records, active means well fitted curve in the direction sought with a large enough effect; inconclusive means small, poorly fitted or top-dose-only effect, or another doubt; inactive means no such curve, though single readings can be large; an effect the other way counts as inactive or inconclusive.

Cc1cc2c(s1)c1cnn(Cc3ccc(-n4cncn4)cc3)c(=O)c1n2C	none (no result: USP1 inh)
O=C(NCC1CCCO1)c1ccc2c(=O)n(CCc3ccccc3)c(=O)[nH]c2c1 (configuration not stated)	TRHR enhancer-1 46.5 | TRHR enhancer-2 inactive | TRHR agonist-2 inactive
CC(C)CC1=NN2C(=N)/C(=C\c3coc4ccccc4c3=O)C(=O)N=C2S1	D1 agonist 61.2, USP1 inh 28.2µM | TRHR enhancer-2 inactive | TRHR agonist-2 2.59µM
CCOc1ccccc1NC(=O)CSc1ncc2c(n1)-c1ccccc1N(CC)S2(=O)=O	none
O=C(Nc1ccc(OCc2cc(=O)n3c4c(sc3n2)CCCC4)cc1)c1ccc(F)cc1	none
CCOC(=O)Cn1c(=O)c(F)cn(Cc2ccc(OC)c([N+](=O)[O-])c2)c1=O	TRHR enhancer-1 66.6 | TRHR enhancer-2 inactive | TRHR agonist-2 inactive
CCOc1ccc(-c2csc3ncn(-c4ccc(OC)cc4)c(=O)c23)cc1	USP1 inh inconclusive, TRHR enhancer-1 43.8 | TRHR enhancer-2 inactive | TRHR agonist-2 inactive
CCN(C(=O)Cn1nc(C(=O)O)c2ccccc2c1=O)C1CCCCC1	TRHR enhancer-1 44 | TRHR enhancer-2 inactive | TRHR agonist-2 inactive
COc1ccc(N2CCN(C(=O)c3[nH]c4ccc(OC)cc4c3C)CC2)cc1	none
Cc1c(OC(C)C(=O)NCCN2CCOCC2)ccc2c3c(c(=O)oc12)CCCC3 (configuration not stated)	none
CCN(CC)S(=O)(=O)c1cccc(C(=O)N/N=C(\C)c2ccc(O)cc2O)c1	none | TRHR enhancer-2 inactive | TRHR agonist-2 inconclusive
CCOC(=O)c1[nH]c2ccc(F)cc2c1NC(=O)CN1CCc2cc(OC)c(OC)cc2C1	TRHR enhancer-1 43.2 (no result: USP1 inh) | TRHR enhancer-2 inactive | TRHR agonist-2 inactive
Cn1c(O)c(/C=N/NC(=O)c2cc3ccccc3cc2O)c2ccccc21	D1 agonist 146.5, TRHR agonist-1 45.7, USP1 inh inconclusive (no result: D1 PAM) | TRHR enhancer-2 inactive | TRHR agonist-2 13µM
CN1CCCc2cc3c(C(F)(F)F)cc(=O)oc3nc21	D1 agonist 53.4, TRHR agonist-1 49.3, USP1 inh inconclusive | TRHR enhancer-2 inactive | TRHR agonist-2 18.4µM
CCn1cnc2scc(-c3ccc(OC)cc3)c2c1=O	none
O=C(COC(=O)C1=COCCO1)NCc1ccc(F)cc1	none
COc1ccc(OC)c(CN2CCC(Cc3ccccc3)CC2)c1	none | TRHR enhancer-2 inactive | TRHR agonist-2 inactive
CCN1CCN(C(=O)Nc2cc(Cl)ccc2OC)CC1	none
Cc1ccc(NC(=O)c2cc3nc(-c4ccc5c(c4)OCO5)cc(C(F)(F)F)n3n2)cc1Cl	none
OC(COc1ccccc1)CN1CCCCCC1 (configuration not stated)	TRHR enhancer-1 42 | TRHR enhancer-2 inconclusive | TRHR agonist-2 inactive
Cc1ccc(OCc2cc(C(=O)N(C)Cc3cnn(-c4ccccc4C)c3)no2)cn1	TRHR enhancer-1 43.3 | TRHR enhancer-2 inactive | TRHR agonist-2 inactive
O=C(c1ccc(CSc2nc3ccncc3n2Cc2ccccc2F)cc1)N1CCCCC1	TRHR enhancer-1 58 | TRHR enhancer-2 inactive | TRHR agonist-2 inactive
O=C(Nc1cccc(C(F)(F)F)c1)c1cc(-c2ccc(Cl)cc2)on1	none
COc1ccc(CN2CCN(Cc3ccc(CO)o3)CC2CCO)cc1C (configuration not stated)	TRHR enhancer-1 57.0 | TRHR enhancer-2 inactive | TRHR agonist-2 inactive
CNC(=O)C(=O)Nc1c(C)cc(C)cc1C	D1 antag -36, TRHR enhancer-1 41 | TRHR enhancer-2 inactive | TRHR agonist-2 inactive
